According to PubChem BioAssay:
The source made the active and inactive calls.

Key:
[1] = test system: PRMT1 (protein arginine N-methyltransferase 1); test: small molecules binding arginine methyltransferase PRMT1 – biochemical, small-molecule microarray, 635 nm fluorescence, primary screen (AID 1088); conditions: higher = more signal;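 note: binding of Prmt1 protein to compounds spotted on small-molecule microarray slides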
[2] = growth effects on S. cerevisiae YJM789 – YJM789 clinical isolate, OD600, 24 h, basal, primary screen (AID 1089); conditions: higher = more signal, called active from +8 up or from −8 down;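 note: growth of clinical yeast isolate S. cerevisiae YJM 789 seeded 1000 cells per well; test concentration not given here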
[3] = S. pombe growth modifiers, basal conditions – strain 972, OD600, 24 h, no modulator, primary screen (AID 1090);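 note: basal condition with compound alone and no growth modifier present; test concentration not given here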; conditions: S. pombe 972 growth, higher = more signal, called active from +8 up or from −8 down
[4] = budding yeast growth modifiers under rapamycin – strain BY4716, OD600, 96 h, primary screen (AID 1091); note: test concentration not given here; conditions: S. cerevisiae BY4716 + rapamycin, higher = more signal, called active from +8 up or from −8 down
[5] = biological target: Torsin-1A-interacting protein 2 (Homo sapiens) (UniProt Q8NFQ8); test: small molecules binding lysate-expressed LULL1 – cell lysate, human LULL1 lysate, 635/667 nm fluorescence, primary screen (AID 1092); conditions: small-molecule microarray, hLULL1 lysate binding, 635 nm fluorescence; higher = more signal;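 note: probe is lysate of COS7 cells overexpressing human LULL1; score merges per-feature 667 nm fluorescence with signal-to-noise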
Chain of Torsin-1A-interacting protein 2 (Homo sapiens) (Q8NFQ8 whole entry, looked up): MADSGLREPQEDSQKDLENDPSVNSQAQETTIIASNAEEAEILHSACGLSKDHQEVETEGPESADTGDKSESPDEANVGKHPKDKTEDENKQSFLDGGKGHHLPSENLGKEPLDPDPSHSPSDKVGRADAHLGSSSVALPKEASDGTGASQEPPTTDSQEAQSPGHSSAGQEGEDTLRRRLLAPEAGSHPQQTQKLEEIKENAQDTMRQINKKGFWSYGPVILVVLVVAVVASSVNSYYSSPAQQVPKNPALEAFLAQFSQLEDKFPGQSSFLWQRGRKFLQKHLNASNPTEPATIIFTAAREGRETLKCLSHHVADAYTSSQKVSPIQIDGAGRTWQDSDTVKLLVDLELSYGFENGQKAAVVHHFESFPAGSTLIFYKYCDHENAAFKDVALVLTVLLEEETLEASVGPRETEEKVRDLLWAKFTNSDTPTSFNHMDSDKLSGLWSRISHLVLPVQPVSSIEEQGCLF

[6] = optical density change of DRC41 E. coli – strain DRC41, OD650, 24 h, E. coli filamentation project, primary screen (AID 1093);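 note: MC1000 strain lacking acrAB efflux and sulA so SOS filamentation is blocked; test concentration not given here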; conditions: E. coli DRC41 growth, higher = more signal, called active from +8 up or from −8 down
[7] = probe aLefty2 binding to arrayed compounds – biochemical, biotinylated probe, 635/667 nm fluorescence, primary screen (AID 1094); conditions: small-molecule microarray, higher = more signal;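 note: score merges spot fluorescence near 667 nm with spot signal-to-noise ratio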
[8] = test system: Noggin (protein binding on small-molecule microarray); test: small molecules binding Noggin protein – biochemical, 635/667 nm fluorescence, primary screen (AID 1095); conditions: 635 nm fluorescence, higher = more signal;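 note: score merges 667 nm feature fluorescence with signal to noise over triplicate slides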
[9] = biological target: Neurogenic locus notch homolog protein 3 (Homo sapiens) (UniProt Q9UM47); test: small molecules binding NOTCH3 protein – biochemical, 635/667 nm fluorescence, primary screen (AID 1096); conditions: small-molecule microarray, 635 nm fluorescence, higher = more signal
Chain of Neurogenic locus notch homolog protein 3 (Homo sapiens) (Q9UM47 whole entry, looked up): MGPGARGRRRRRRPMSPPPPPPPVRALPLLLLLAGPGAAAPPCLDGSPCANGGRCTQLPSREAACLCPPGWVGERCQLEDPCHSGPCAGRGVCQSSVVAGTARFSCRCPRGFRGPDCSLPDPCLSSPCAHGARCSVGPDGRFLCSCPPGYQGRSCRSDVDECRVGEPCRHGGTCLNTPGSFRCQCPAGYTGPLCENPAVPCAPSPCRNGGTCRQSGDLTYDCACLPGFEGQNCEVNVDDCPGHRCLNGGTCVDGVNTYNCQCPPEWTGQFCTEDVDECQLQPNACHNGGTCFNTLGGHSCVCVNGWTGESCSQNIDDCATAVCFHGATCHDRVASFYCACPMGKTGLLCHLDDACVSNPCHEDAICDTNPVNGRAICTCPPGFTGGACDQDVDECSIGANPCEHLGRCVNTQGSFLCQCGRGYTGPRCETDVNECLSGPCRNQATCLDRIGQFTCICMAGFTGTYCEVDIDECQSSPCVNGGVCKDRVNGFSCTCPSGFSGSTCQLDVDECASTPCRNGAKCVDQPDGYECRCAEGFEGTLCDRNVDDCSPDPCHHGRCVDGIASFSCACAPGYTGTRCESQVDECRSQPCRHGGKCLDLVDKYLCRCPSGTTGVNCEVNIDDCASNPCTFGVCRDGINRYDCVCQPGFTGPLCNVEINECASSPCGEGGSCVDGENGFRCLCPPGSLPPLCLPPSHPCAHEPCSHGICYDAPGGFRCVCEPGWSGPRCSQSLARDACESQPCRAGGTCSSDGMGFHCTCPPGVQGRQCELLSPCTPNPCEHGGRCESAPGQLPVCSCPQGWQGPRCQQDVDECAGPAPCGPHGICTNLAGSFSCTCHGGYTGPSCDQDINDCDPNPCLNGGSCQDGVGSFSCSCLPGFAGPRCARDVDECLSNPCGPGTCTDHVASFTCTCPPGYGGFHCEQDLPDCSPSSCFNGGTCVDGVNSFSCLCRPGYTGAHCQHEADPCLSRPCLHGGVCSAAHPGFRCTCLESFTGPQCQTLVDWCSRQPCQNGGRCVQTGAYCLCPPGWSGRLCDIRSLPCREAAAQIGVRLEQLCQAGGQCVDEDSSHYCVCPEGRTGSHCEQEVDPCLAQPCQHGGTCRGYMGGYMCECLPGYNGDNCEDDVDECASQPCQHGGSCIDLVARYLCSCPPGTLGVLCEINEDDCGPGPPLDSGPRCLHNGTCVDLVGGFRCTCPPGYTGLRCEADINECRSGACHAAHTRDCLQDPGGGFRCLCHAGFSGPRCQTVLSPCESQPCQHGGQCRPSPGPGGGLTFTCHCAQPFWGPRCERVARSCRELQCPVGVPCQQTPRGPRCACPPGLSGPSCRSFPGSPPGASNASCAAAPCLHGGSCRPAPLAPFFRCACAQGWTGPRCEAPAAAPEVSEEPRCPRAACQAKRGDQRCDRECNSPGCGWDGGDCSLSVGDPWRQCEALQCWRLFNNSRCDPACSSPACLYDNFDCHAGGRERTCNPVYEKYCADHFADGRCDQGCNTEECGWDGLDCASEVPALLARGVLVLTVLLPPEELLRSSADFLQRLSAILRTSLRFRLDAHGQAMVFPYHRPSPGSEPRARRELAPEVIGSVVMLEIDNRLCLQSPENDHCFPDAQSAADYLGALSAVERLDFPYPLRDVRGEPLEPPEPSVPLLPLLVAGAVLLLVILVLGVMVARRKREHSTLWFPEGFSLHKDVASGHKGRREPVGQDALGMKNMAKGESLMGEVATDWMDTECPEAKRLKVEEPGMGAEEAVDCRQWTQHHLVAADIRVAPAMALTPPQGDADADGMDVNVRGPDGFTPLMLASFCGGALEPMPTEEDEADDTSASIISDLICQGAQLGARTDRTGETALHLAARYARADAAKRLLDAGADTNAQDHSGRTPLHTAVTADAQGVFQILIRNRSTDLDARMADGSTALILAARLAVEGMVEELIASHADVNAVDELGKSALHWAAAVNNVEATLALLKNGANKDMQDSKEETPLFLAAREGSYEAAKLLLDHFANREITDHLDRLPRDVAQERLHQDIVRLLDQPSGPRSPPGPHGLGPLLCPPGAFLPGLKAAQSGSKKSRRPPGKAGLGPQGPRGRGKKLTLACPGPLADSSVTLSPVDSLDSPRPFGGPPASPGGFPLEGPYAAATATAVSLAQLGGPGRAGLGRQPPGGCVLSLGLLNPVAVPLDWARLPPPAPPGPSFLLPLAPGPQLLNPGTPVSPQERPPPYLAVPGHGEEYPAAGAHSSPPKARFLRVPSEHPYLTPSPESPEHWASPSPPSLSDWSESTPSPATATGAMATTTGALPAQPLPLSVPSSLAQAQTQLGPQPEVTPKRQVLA

[10] = probe aEGFR binding to arrayed compounds – biochemical, biotinylated probe, 635/667 nm fluorescence, primary screen (AID 1097); conditions: small-molecule microarray, higher = more signal;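 note: probe is a biotinylated anti-EGFR antibody binding compounds printed on slides; score combines fluorescence near 667 nm and signal to noise of each spot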
[11] = test system: Plasmodium falciparum Sir2 (PF13_0152, Sir2A); test: Plasmodium falciparum Sir2A binding compounds – biochemical, small-molecule microarray, 635 nm fluorescence, primary screen (AID 1098); conditions: fluorescence 635 nm, higher = more signal;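 note: score merges spot fluorescence intensity with its signal-to-noise ratio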
[12] = probe aDKK1 binding to arrayed compounds – biochemical, biotinylated probe, 635/667 nm fluorescence, primary screen (AID 1099); conditions: small-molecule microarray, higher = more signal;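 note: score merges 667nm spot fluorescence with signal to noise across triplicate slides; reference of the scale not given here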
[13] = probe aCHRDL2 binding to arrayed compounds – biochemical, biotinylated probe, 635/667 nm fluorescence, primary screen (AID 1100); conditions: small-molecule microarray, higher = more signal
[14] = change in splice reporter luminescence, either direction, cell-based, HEK293, spliceosome inhibition project, primary screen (AID 1101); conditions: HEK293 splicing luciferase reporter, 24 h, higher = more signal, called active from +8 up or from −8 down;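 note: HEK293 cells carrying a splicing-competent luciferase reporter gene; test concentration not given here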
[15] = biological target: Fibroblast growth factor 10 (Homo sapiens) (UniProt O15520); test: compounds binding fibroblast growth factor 10 – biochemical, small-molecule microarray, 635 nm fluorescence, primary screen (AID 1102); conditions: FGF10 binding, fluorescence 635 nm, higher = more signal
Chain of Fibroblast growth factor 10 (Homo sapiens) (O15520 whole entry, looked up): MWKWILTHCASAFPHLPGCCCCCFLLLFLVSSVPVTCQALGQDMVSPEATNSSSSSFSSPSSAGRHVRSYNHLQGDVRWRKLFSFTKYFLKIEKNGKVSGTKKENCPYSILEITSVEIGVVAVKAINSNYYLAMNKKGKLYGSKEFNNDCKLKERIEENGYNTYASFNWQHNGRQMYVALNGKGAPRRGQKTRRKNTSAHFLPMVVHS

[16] = test system: glycogen synthase kinase-3 (GSK3A per assay name; protocol says GSK3B); test: compounds binding glycogen synthase kinase-3 – biochemical, small-molecule microarray, 635 nm fluorescence, GSK3A, primary screen (AID 1103); conditions: fluorescence 635 nm, higher = more signal; note: the record names both GSK3A and GSK3B
[17] = biological target: Epidermal growth factor receptor (Homo sapiens) (UniProt P00533); test: compounds binding epidermal growth factor receptor – biochemical, small-molecule microarray, 635 nm fluorescence, primary screen (AID 1104); conditions: EGFR binding, higher = more signal;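 note: score merges 667 nm emission intensity with spot signal to noise over triplicate slides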
Chain of Epidermal growth factor receptor (Homo sapiens) (P00533 whole entry, looked up): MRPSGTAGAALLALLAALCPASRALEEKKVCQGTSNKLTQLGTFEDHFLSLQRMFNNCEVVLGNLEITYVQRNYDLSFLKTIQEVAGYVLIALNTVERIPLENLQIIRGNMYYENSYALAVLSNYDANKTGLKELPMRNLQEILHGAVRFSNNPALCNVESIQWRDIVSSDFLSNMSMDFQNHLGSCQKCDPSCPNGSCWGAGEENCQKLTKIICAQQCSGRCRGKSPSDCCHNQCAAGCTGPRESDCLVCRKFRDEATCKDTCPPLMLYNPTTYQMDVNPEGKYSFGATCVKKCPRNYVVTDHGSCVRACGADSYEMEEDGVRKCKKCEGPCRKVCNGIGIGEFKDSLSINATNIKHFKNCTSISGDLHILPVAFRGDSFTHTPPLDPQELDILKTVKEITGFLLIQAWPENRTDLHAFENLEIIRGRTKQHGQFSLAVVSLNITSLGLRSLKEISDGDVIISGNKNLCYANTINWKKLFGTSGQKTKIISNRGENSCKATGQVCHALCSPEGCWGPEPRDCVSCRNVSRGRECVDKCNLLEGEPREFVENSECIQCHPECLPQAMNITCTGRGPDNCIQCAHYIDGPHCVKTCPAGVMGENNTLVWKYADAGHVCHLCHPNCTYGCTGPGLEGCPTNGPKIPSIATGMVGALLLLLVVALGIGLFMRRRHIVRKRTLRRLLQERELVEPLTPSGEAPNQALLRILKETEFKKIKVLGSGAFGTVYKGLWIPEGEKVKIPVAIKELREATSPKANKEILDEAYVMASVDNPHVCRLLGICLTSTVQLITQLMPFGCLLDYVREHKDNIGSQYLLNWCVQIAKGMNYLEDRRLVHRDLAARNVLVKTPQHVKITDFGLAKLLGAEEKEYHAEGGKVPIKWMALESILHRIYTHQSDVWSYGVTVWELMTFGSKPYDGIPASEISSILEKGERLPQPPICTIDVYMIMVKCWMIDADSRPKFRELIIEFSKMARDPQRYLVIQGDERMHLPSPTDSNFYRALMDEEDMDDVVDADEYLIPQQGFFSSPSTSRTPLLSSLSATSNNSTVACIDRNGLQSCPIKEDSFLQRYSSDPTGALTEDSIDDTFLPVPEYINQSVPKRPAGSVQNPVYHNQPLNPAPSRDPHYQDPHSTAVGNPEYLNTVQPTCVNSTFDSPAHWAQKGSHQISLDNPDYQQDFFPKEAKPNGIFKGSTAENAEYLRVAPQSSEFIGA

[18] = biological target: Follistatin-related protein 3 (Homo sapiens) (UniProt O95633); test: compounds binding follistatin-related protein 3 – biochemical, small-molecule microarray, 635 nm fluorescence, primary screen (AID 1105); conditions: FSTL3 binding, higher = more signal;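 note: score merges emission near 667 nm and signal to noise per printed spot across three slides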
Chain of Follistatin-related protein 3 (Homo sapiens) (O95633 whole entry, looked up): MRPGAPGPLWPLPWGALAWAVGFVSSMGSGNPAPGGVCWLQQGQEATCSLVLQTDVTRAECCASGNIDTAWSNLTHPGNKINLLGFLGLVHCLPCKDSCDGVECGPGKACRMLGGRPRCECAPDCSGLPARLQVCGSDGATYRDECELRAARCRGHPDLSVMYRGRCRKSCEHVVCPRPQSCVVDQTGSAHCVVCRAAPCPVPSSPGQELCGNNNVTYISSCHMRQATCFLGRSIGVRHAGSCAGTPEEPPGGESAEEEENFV

[19] = biological target: Dickkopf-related protein 1 (Homo sapiens) (UniProt O94907); test: small molecules binding DKK1 protein – biochemical, small-molecule microarray, 635 nm fluorescence scan, primary screen (AID 1106); conditions: higher = more signal;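 note: score merges emission near 667 nm with signal to noise over three replicate slides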
Chain of Dickkopf-related protein 1 (Homo sapiens) (O94907 whole entry, looked up): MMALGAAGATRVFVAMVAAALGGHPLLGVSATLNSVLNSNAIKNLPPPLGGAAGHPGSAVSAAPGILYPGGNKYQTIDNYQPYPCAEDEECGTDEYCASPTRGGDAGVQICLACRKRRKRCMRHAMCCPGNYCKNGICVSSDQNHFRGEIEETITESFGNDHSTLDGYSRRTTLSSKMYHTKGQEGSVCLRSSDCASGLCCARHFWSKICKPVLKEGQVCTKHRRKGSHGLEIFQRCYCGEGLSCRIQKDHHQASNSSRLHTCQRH

[20] = test system: Inhibin beta A chain (activin A); test: small molecules binding activin A – biochemical, small-molecule microarray, 635 nm fluorescence scan, primary screen (AID 1107); conditions: INHBA, higher = more signal;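 note: mouse activin A protein probed at 4.33 µg/mL on printed slides; score merges bound-protein fluorescence near 667 nm with spot signal-to-noise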

SMILES	composite z-score [1]	z-score [2]	z-score [3]	z-score [4]	composite z-score [5]	z-score [6]	composite z-score [7]	composite z-score [8]	composite z-score [9]	composite z-score [10]	composite z-score [11]	composite z-score [12]	composite z-score [13]	z-score [14]	composite z-score [15]	composite z-score [16]	composite z-score [17]	composite z-score [18]	composite z-score [19]	composite z-score [20]
COC(=O)[C@@]1(Cc2ccc(OC)cc2)[C@H]2c3cc(C(=O)N4CCCC4)n(Cc4ccc(S(C)(=O)=O)cc4)c3C[C@H]2CN1C(=O)c1ccccc1	-0.42	-0.288 (inactive)	0.868 (inactive)	1.16 (inactive)	3	-0.247 (inactive)	0.205	0.419	1.02	0.297	0.645	0.807	1.29	0.699 (inactive)	0.508	0.401	0.348	-0.0139	-0.802	0.881
C=CCOC(=O)[C@H]1[C@@H]2C(=O)O[C@@H](c3ccccc3)[C@@H](c3ccccc3)N2[C@@H](c2ccc(OCCOC(=O)[C@H]3C[C@H]4C(=O)N[C@@H](CCCCNC(C)=O)C(=O)N4[C@H]3c3cccc(OCCO)c3)cc2)[C@]12C(=O)Nc1ccc(I)cc12	1.55	1.15 (inactive)	1.14 (inactive)	4.54 (inactive)	2.18	1.44 (inactive)	-0.431	1.87	1.1	-0.336	1.14	-0.886	-0.887	-1.5 (inactive)	1.49	0.677	0.463	1.43	0.719	0.0677
O=C(NCC(O)CO)[C@@]1(CCS(=O)(=O)c2ccccc2)COC(c2ccc(OCCCO)cc2)=N1 (stereo not given in full)	0.797	0.257 (inactive)	-0.197 (inactive)	0.648 (inactive)	3.86	0.671 (inactive)	0.362	0.481	0.79	0.473	1.13	1.07	1.16	0.475 (inactive)	0.655	-0.454	-0.375	-0.199	-0.522	0.877
C=C(CCCC)C(=O)CC[C@H](OC(=O)c1ccccc1-c1ccccc1C(=O)O)c1ccccc1OCCO	0.774	0.604 (inactive)	-0.659 (inactive)	-0.918 (inactive)	0.189	1.07 (inactive)	-0.183	0.512	-0.025	-0.162	0.855	-0.475	-0.336	2.02 (inactive)	0.271	-0.218	-0.226	-0.279	0.145	1.28
[N-]=[N+]=NCc1ccccc1[C@@H]1OC(c2ccc(OCCCO)cc2)=N[C@]1(Cc1ccccc1N=[N+]=[N-])C(=O)NCCN1CCOCC1	1.55	-0.563 (inactive)	-4.92 (inactive)	-0.889 (inactive)	3.26	0.118 (inactive)	0.0814	1.6	1.05	0.0809	1.54	0.251	0.851	-0.312 (inactive)	1.51	1.34	0.218	1.23	0.331	0.533
